Screen size: about 2,200 compounds; about 1,300 (59%) were called active. How the calls were made is not given here. So high a share suggests a set chosen from earlier hits. A selection follows. Measured potencies and affinities stand elsewhere.
Assay: human monocytic cell viability reduction – S. typhimurium screen hits, cytotoxicity control for Salmonella PhoP regulon inhibitors, dose response (AID 2253)
Settings: THP-1 viability, CellTiter-Glo luminescence, 72 h; series mostly up to 50 µM

Row | SMILES | outcome
1 | CCn1nnc(-c2ccccc2NS(=O)(=O)c2ccc(S(=O)(=O)N3CCCCCC3)cc2)n1 | inactive
2 | Cc1nc(CC(=O)c2ccc(O)cc2O)cs1 | inactive
3 | OCCNc1ccc(Cl)cc1 | inactive
4 | CC(=O)Nc1nc(-c2ccc(Cl)cc2)nc(C)c1C(C)=O | inactive
5 | C#CCOc1c(Cl)cc(/C=N/O)cc1OC | inactive
6 | CC(C(=O)NC1C=CS(=O)(=O)C1)N1C(=O)/C(=C/c2ccc(Cl)cc2)SC1=S (centres undefined) | inactive
7 | COc1cc(C)c(Cc2cnc(N)nc2N)cc1OC | inactive
8 | CCn1cc(C(=O)O)c(=O)c2cc(Br)ccc21 | inactive
9 | Cc1ccc(OCc2nnc(SCC(=O)Nc3ccc4c(c3)OCO4)n2C)cc1 | inactive
10 | COc1ccc(NC(=O)CSc2nccn2-c2ccccc2)cc1 | inactive
11 | Cc1cc(C)c(C#N)c(SCC(O)CS(=O)(=O)Cc2ccccc2)n1 (centres undefined) | inactive
12 | CCn1c(Cc2c(C)[nH]c3ccccc23)n[nH]c1=S | inactive
13 | O=C1CSc2ccccc2N1Cc1ccc(F)cc1 | inactive
14 | COc1cc(C2SCC(=O)N2c2nnc(C34CC5CC(CC(C5)C3)C4)s2)cc(OC)c1OC (centres undefined) | inactive
15 | C/C(=C\c1ccco1)C1Nc2cccc3cccc(c23)N1 | inactive
16 | CN1CCN(C(c2cccc(C(F)(F)F)c2)c2nnnn2C(C)(C)C)CC1 (centres undefined) | inactive
17 | O=C(O)c1cc(O)c2c(c1)[C@@H]([C@H]1c3cc(C(=O)O)cc(O)c3C(=O)c3c(O[C@@H]4O[C@H](CO)[C@@H](O)[C@H](O)[C@H]4O)cccc31)c1cccc(OC3O[C@H](CO)[C@@H](O)[C@H](O)[C@H]3O)c1C2=O (some centres undefined) | inactive
18 | CN1CCN(c2c(F)cc3c(=O)c(C(=O)O)cn4c3c2OCN4C)CC1 | inactive
19 | COc1ccc(-n2c(=O)c3ccccc3n(CC(=O)Nc3cc(C)on3)c2=O)cc1OC | inactive
20 | CCn1cc(C(=O)O)c(=O)c2cc(F)c(N3CCN(C(=S)NC(=O)c4ccc(F)c(F)c4)CC3)cc21 | inactive
21 | COc1ccccc1CC1(C)NC(=O)N(CC(=O)N2CC(C)OC(C)C2)C1=O (centres undefined) | inactive
22 | CCn1nc(C(=O)O)c(=O)c2cc3c(cc21)OCO3 | inactive
23 | Cc1snc(S(=O)(=O)/C(C#N)=N\Nc2ccccc2)c1C#N | inactive

Row | SMILES | outcome
24 | COc1ccc(N2C(=O)[C@@H]3[C@H](C2=O)[C@H]2c4ccccc4C=CN2[C@@H]3C(=O)Nc2ccccc2)cc1 | inactive
25 | CC(CN1CCOCC1)C(=O)c1ccccc1 (centres undefined) | inactive
26 | CC(C)NC(=O)/C(=N\O)c1ccccc1 | inactive
27 | O=C(c1ccccc1)N1CCSC1=S | inactive
28 | CCC(CC)C(=O)Nc1cccc(C(=O)N2CCCC2)c1 | inactive
29 | Cc1cc(C(C)c2ccccc2)c(O)c(CN2CCOCC2)c1C (centres undefined) | inactive
30 | CCCCCOc1ccc(NC(=O)C(=O)NCCC2=CCCCC2)cc1 | inactive
31 | O=C(CSc1nncs1)Nc1ccc2c(c1)OCCO2 | inactive
32 | CC(O)CNc1cc(N)c([N+](=O)[O-])cc1[N+](=O)[O-] (centres undefined) | inactive
33 | CCNC(=O)COC(=O)CCC(=O)c1cccs1 | inactive
34 | COCCNS(=O)(=O)c1cccn1-c1ncc(C(F)(F)F)cc1Cl | inactive
35 | Cc1cc(C)cc(-n2nc(C)cc2N)c1 | inactive
36 | CCOC(=O)CN1C(=O)C(C)(C)Oc2ccc(C(=O)Nc3ccccc3OC)cc21 | inactive
37 | Cc1cccc(NC(=O)CCC(=O)OCc2ccc(Br)cc2)c1 | inactive
38 | O=C(O)C1CCC(N2C(=O)C3CCCCC3C2=O)CC1 (centres undefined) | inactive
39 | COC(=O)c1ccc(CSc2nnnn2-c2ccccc2)o1 | inactive
40 | Cc1ccccc1-n1nc(-c2ccc(N)cc2)cc1N | inactive
41 | CC(=O)c1cccc(NC(=O)Nc2cccs2)c1 | inactive
42 | O=C(NCc1ccccn1)Nc1cccc(Cl)c1 | inactive
43 | CC(=O)c1cccc(NC(=O)Nc2cc3sccc3n2C)c1 | inactive
44 | CN(C)C(CNC(=O)Nc1cccc(Cl)c1)c1cccnc1 (centres undefined) | inactive
45 | O=C(CSCc1ccccc1)Nc1ccc2c(c1)OCO2 | inactive
46 | Cc1cc(CNC(=O)Nc2ccc3c(c2)OCO3)nn1C | inactive

Row | SMILES | outcome
47 | Cc1ccccc1CS(=O)(=O)c1snnc1C | inactive
48 | CCOC(=O)c1cnc2ccccc2c1Nc1ccc2c(c1)OCCO2 | inactive
49 | CCOC(=O)c1cnc2ccc(OC)cc2c1Nc1ccc2c(c1)OCCO2 | inactive
50 | Cc1cc(Nc2ccccc2F)n2ncnc2n1 | inactive
51 | N/C(=N\OC(=O)Nc1ccc(Cl)cc1)c1ncc(C(F)(F)F)cc1Cl | inactive
52 | Cc1nn(-c2ncc(C(F)(F)F)cc2Cl)c(=O)n1-c1cccc(Cl)c1 | inactive
53 | CCCCNC(=O)OC1CCS(=O)(=O)C1 (centres undefined) | inactive
54 | Cc1ccc2nc(-c3ccc(Br)o3)oc(=O)c2c1 | inactive
55 | COC(=O)C1=C(C)N(C)C(=O)/C1=C\c1ccco1 | inactive
56 | C=CC1=C(C(=O)O)N2C(=O)[C@@H](NC(=O)/C(=N\O)c3csc(N)n3)[C@H]2SC1 (stereo in doubt) | inactive
57 | O=C1CC(SCc2nc3ccccc3[nH]2)C(=O)N1c1ccc(Cl)cc1 (centres undefined) | inactive
58 | O=C(NC1CCCCC1)C(c1ccncc1)N(CC1CCCO1)C(=O)C(F)(F)F (centres undefined) | inactive
59 | Cn1cccc1CC(=O)NNC(=S)Nc1ccc(Cl)cc1 | inactive
60 | O=C(Nc1ccc(Cl)cc1)N1CC=CCC1 | inactive
61 | CCC(CC)c1nnc(NC(=O)Oc2ccccc2)s1 | inactive
62 | CCN(CC(=O)N1CCN(Cc2ccccc2)CC1)S(=O)(=O)c1ccc(F)cc1 | inactive
63 | Cc1ccccc1NC(=O)Nc1cccs1 | inactive
64 | S=C(Nc1ccc2snnc2c1)N1CCN(c2ccccn2)CC1 | inactive
65 | COc1ccccc1NC(=S)NC(=O)C(C)(C)C | inactive
66 | CCN(CC)CCN(Cc1cc2cc3c(cc2[nH]c1=O)OCCO3)C(=O)NC1CCCCC1 | inactive
67 | Nc1ccc2c(c1)C(=O)N(CC1CCCO1)C2=O (centres undefined) | inactive
68 | Nc1ccc2oc3ccccc3c2c1 | inactive
69 | CCOC(=O)c1cn(CC)c2cc(N3CCOCC3)c(F)cc2c1=O | inactive

Row | SMILES | outcome
70 | CCCc1cc(N2CCN(c3ccccn3)CC2)n2nc(C)c(-c3ccccc3)c2n1 | inactive
71 | CCCN(CCC)CCCNS(=O)(=O)c1ccc2c(c1)oc(=O)n2C | inactive
72 | COC(=O)Cn1c(C)nc2ccccc21 | inactive
73 | O=C(O)CCc1nn2c3ccccc3n(CC(=O)c3ccccc3)c2nc1=O | inactive
74 | CSc1nsc(SCC(=O)Nc2ccc(C(C)=O)cc2)n1 | inactive
75 | CCCc1nc2c(o1)CC(CC(C)SCC)CC2=O (centres undefined) | inactive
76 | Cc1cc(Oc2ccc(-c3nnc(-c4ccccc4)o3)cc2[N+](=O)[O-])ccc1Cl | inactive
77 | C=CCOc1ccc(Br)cc1/C=N/O | inactive
78 | CCOC(=O)CCCNC(=O)COC(=O)CCC(=O)c1ccc(F)cc1 | inactive
79 | COc1ccccc1N1CCN(C/C(O)=C(\C#N)c2nc(-c3ccccc3)cs2)CC1 | inactive
80 | Cc1cc(C)nc(NC(=O)Cc2cccs2)n1 | inactive
81 | Cc1oc(CC(C)C)c(CN2CCCC2)c1C(=O)O | inactive
82 | O=C(O)C1(P(=O)(c2ccccc2)c2ccccc2)CCC1 | inactive
83 | O=C(O)CCc1nnc2n(Cc3ccc(F)cc3)c(=O)c3ccccc3n12 | inactive
84 | CC1Cc2ccccc2N1C(=O)COC(=O)c1ccc(S(=O)(=O)N(C)C)cc1 (centres undefined) | inactive
85 | CCSc1nc(C2CC2)cc(-c2cccs2)c1C#N | inactive
86 | Cc1ccc(-n2nc(-c3ccc(N)cc3)cc2N)cc1 | inactive
87 | O=c1cc(O)nc(SCc2ccccc2Cl)[nH]1 | inactive
88 | O=C(O)CCS(=O)(=O)c1ccc(-c2ccccc2)cc1 | inactive
89 | Cc1c(Cl)cccc1NC(=O)CSCC(N)=O | inactive
90 | O=C(NC(NC(=S)Nc1ccc(Cl)cc1)C(Cl)(Cl)Cl)c1ccco1 (centres undefined) | inactive
91 | CCC(C)NC(=O)c1cn(CC)c2cc(N3CCN(C)CC3)c(F)cc2c1=O (centres undefined) | inactive
92 | NC(=O)C1(NC(=O)[C@@H]2CC3(CC(c4cccc(NC(=O)[C@@H]5CCC(=O)N5)c4)=NO3)CN2C(=O)Cc2ccc(Cl)cc2)CC1 (some centres undefined) | inactive

Row | SMILES | outcome
93 | COCCNC(=O)c1ccc(C(=O)NCCOC)s1 | inactive
94 | COc1cc(S(=O)(=O)N2CCCCC2)ccc1NC=O | inactive
95 | O=C(OCC(=O)c1ccc(S(=O)(=O)N2CCCC2)cc1)C1=COCCO1 | inactive
96 | CCOC(=O)N1CCN(C(=O)c2ccc(NC(=O)c3ccc(C)cc3)cc2)CC1 | inactive
97 | CCn1cc(C(=O)OCC(=O)Nc2ccc(S(=O)(=O)N3CCCC3)cc2)c(=O)c2ccc(C)nc21 | inactive
98 | Cc1nnc(SC(C)C(=O)Nc2ccc(S(=O)(=O)N3CCCCCC3)cc2)s1 (centres undefined) | inactive
99 | O=C(CCC(=O)c1cccs1)OCC(=O)N1CCN(S(=O)(=O)c2ccccc2)CC1 | inactive
100 | Cc1cc(C)c2c(=O)[nH]c(SCC(=O)Nc3ccc(N(C)C)cc3)nc2n1 | inactive
101 | Cc1cccc(C(=O)O/N=C2\CCSc3ccc(C)cc32)c1 | inactive
102 | CC1(C)CC(=O)C(C=Nc2ccc(Cl)cn2)=C(O)C1 | inactive
103 | CN1CCN(c2cc3c(cc2F)c(=O)c(C(=O)O)cn3CCF)CC1 | inactive
104 | Cc1cc(C(=O)NCc2ccco2)no1 | inactive
105 | CC(C)(C)NS(=O)(=O)c1ccc(CCC(=O)N2CCOCC2)cc1 | inactive
106 | CCOC(=O)C1=C(c2ccccc2)N=C2SCC(=O)N2C1c1ccc(O)c(OC)c1 (centres undefined) | inactive
107 | COc1ccc(-c2csc(NC(=O)C3CCCO3)n2)cc1 (centres undefined) | inactive
108 | COc1ccc(-c2nnc(SCC(=O)NCc3ccco3)o2)cc1 | inactive
109 | CCN(C(C)=O)c1nc(CSc2nnc(NC(C)C)s2)cs1 | inactive
110 | COc1ccc(/C=N/NC(=O)c2ccc3c(c2)OCCO3)cc1[N+](=O)[O-] | inactive
111 | O=C(CN1CCCCC1)Nc1cccc(Br)c1 | inactive
112 | O=C(CN1CCCCCC1)Nc1cccc(Br)c1 | inactive
113 | O=C(c1cccc(S(=O)(=O)N2CCOCC2)c1)N1CCCC1 | inactive
114 | CCOC(=O)C1=CSC2=NS(=O)(=O)CCN12 | inactive

From PubChem BioAssay AID2253 (Southern Research Specialized Biocontainment Screening …, 2010)
